The campaign covered roughly 5,500 compounds. About 2,000 (36%) were called active. Not shown: some 18% with an inconclusive outcome. No stated cut-off is given here; in the data, active means normalized growth mostly below about 0.91 (no sharp cut-off); inconclusive means no clear call, values can overlap the other calls; inactive means mostly above about 0.92. This is one part of the list.
Test: chemical genetic growth profiling, strain panel (AID 1159580);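 further: tested at 20 µM; growth read once vehicle control cultures reached saturation at 30 °C; 1 = growth at the plate median or of vehicle wells; lower values mean less growth of the strain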
Settings: growth OD
[1] = S. cerevisiae deletion strains, locus YAR019C, strain CDC15, active compounds read low
[2] = S. cerevisiae deletion strains, locus YBL105C, strain PKC1, active compounds read low
[3] = S. cerevisiae deletion strains, locus YBR135W, strain CKS1, active compounds read low
[4] = S. cerevisiae deletion strains, locus YBR136W, strain MEC1, active compounds read low
[5] = S. cerevisiae deletion strains, locus YBR160W, strain CDC28, active compounds read low
[6] = S. cerevisiae deletion strains, locus YDL017W, strain CDC7, active compounds read low
[7] = S. cerevisiae deletion strains, locus YDL028C, strain MPS1, active compounds read low
[8] = S. cerevisiae deletion strains, locus YDL101C, strain DUN1, active compounds read low
[9] = S. cerevisiae deletion strains, locus YDL108W, strain KIN28, active compounds read low
[10] = S. cerevisiae deletion strains, locus YDL132W, strain cdc53, active compounds read low
[11] = S. cerevisiae deletion strains, locus YDL214C, strain PRR2, active compounds read low
[12] = S. cerevisiae deletion strains, locus YDR052C, strain DBF4, active compounds read low
[13] = S. cerevisiae deletion strains, locus YDR054C, strain cdc34, active compounds read low
[14] = S. cerevisiae deletion strains, locus YDR226W, strain ADK1, active compounds read low
[15] = S. cerevisiae deletion strains, locus YDR477W, strain SNF1, active compounds read low
[16] = S. cerevisiae deletion strains, locus YER123W, strain YCK3, active compounds read low
[17] = S. cerevisiae deletion strains, locus YER133W, strain GLC7, active compounds read low
[18] = S. cerevisiae deletion strains, locus YFL009W, strain cdc4, active compounds read low
[19] = S. cerevisiae deletion strains, locus YFL029C, strain CAK1, active compounds read low
[20] = S. cerevisiae deletion strains, locus YFR003C, strain YPI1, active compounds read low
[21] = S. cerevisiae deletion strains, locus YFR019W, strain FAB1, active compounds read low
[22] = S. cerevisiae deletion strains, locus YFR028C, strain CDC14, active compounds read low
[23] = S. cerevisiae deletion strains, locus YGR040W, strain KSS1, active compounds read low
[24] = S. cerevisiae deletion strains, locus YGR052W, strain FMP48, active compounds read low
[25] = S. cerevisiae deletion strains, locus YGR092W, strain DBF2, active compounds read low
[26] = S. cerevisiae deletion strains, locus YHR030C, strain SLT2, active compounds read low
[27] = S. cerevisiae deletion strains, locus YHR079C, strain IRE1, active compounds read low
[28] = S. cerevisiae deletion strains, locus YHR082C, strain KSP1, active compounds read low
[29] = S. cerevisiae deletion strains, locus YHR205W, strain SCH9, active compounds read low
[30] = S. cerevisiae deletion strains, locus YIL147C, strain SLN1, active compounds read low
[31] = S. cerevisiae deletion strains, locus YJL095W, strain BCK1, active compounds read low
[32] = S. cerevisiae deletion strains, locus YJL128C, strain PBS2, active compounds read low
[33] = S. cerevisiae deletion strains, locus YJL157C, strain FAR1, active compounds read low
[34] = S. cerevisiae deletion strains, locus YJR016C, strain ILV3, active compounds read low
[35] = S. cerevisiae deletion strains, locus YJR066W, strain TOR1 (second series), active compounds read low
[36] = S. cerevisiae deletion strains, locus YJR066W, strain TOR1, active compounds read low
[37] = S. cerevisiae deletion strains, locus YKL048C, strain ELM1, active compounds read low
[38] = S. cerevisiae deletion strains, locus YKL067W, strain YNK1, active compounds read low
[39] = S. cerevisiae deletion strains, locus YKL101W, strain HSL1, active compounds read low
[40] = S. cerevisiae deletion strains, locus YKL193C, strain SDS22, active compounds read low
[41] = S. cerevisiae deletion strains, locus YKL203C, strain TOR2, active compounds read low
[42] = S. cerevisiae deletion strains, locus YLR113W, strain HOG1, active compounds read low
[43] = S. cerevisiae deletion strains, locus YLR133W, strain CKI1, active compounds read low
[44] = S. cerevisiae deletion strains, locus YLR403W, strain SFP1, active compounds read low
[45] = S. cerevisiae deletion strains, locus YML070W, strain DAK1, active compounds read low
[46] = S. cerevisiae deletion strains, locus YMR001C, strain CDC5, active compounds read low
[47] = S. cerevisiae deletion strains, locus YMR205C, strain PFK2 (second series), active compounds read low
[48] = S. cerevisiae deletion strains, locus YMR277W, strain FCP1, active compounds read low
[49] = S. cerevisiae deletion strains, locus YNL006W, strain LST8, active compounds read low
[50] = S. cerevisiae deletion strains, locus YNL020C, strain ARK1, active compounds read low
[51] = S. cerevisiae deletion strains, locus YNL161W, strain CBK1, active compounds read low
[52] = S. cerevisiae deletion strains, locus YNL183C, strain NPR1, active compounds read low
[53] = S. cerevisiae deletion strains, locus YNL207W, strain RIO2, active compounds read low
[54] = S. cerevisiae deletion strains, locus YNL222W, strain SSU72, active compounds read low
[55] = S. cerevisiae deletion strains, locus YNL307C, strain MCK1 (second series), active compounds read low
[56] = S. cerevisiae deletion strains, locus YOL078W, strain AVO1, active compounds read low
[57] = S. cerevisiae deletion strains, locus YOL136C, strain PFK27, active compounds read low
[58] = S. cerevisiae deletion strains, locus YOR061W, strain CKA2, active compounds read low
[59] = S. cerevisiae deletion strains, locus YOR119C, strain RIO1, active compounds read low
[60] = S. cerevisiae deletion strains, locus YOR231W, strain MKK1, active compounds read low
[61] = S. cerevisiae deletion strains, locus YOR329C, strain SCD5, active compounds read low
[62] = S. cerevisiae deletion strains, locus YPL031C, strain PHO85, active compounds read low
[63] = S. cerevisiae deletion strains, locus YPL153C, strain RAD53, active compounds read low
[64] = S. cerevisiae deletion strains, locus YPL204W, strain HRR25, active compounds read low
[65] = S. cerevisiae deletion strains, locus YPL209C, strain IPL1, active compounds read low
[66] = S. cerevisiae deletion strains, locus YPL256C, strain CLN2, active compounds read low
[67] = S. cerevisiae deletion strains, locus YPR025C, strain CCL1, active compounds read low
[68] = S. cerevisiae deletion strains, locus YPR106W, strain ISR1, active compounds read low
[69] = S. cerevisiae deletion strains, locus YPR111W, strain DBF20, active compounds read low
[70] = S. cerevisiae deletion strains, strain NNK1, active compounds read low
[71] = S. cerevisiae deletion strains, strain TSCII, active compounds read low

Measured: normalized growth

CC(C)(C)c1ccc(C(=O)NNC(=S)Nc2ccc(Cl)cc2)cc1
active: [26] 0.731 | [66] 0.839
inactive: [1] 0.958 | [2] 0.978 | [3] 0.972 | [4] 0.974 | [5] 0.965 | [6] 0.983 | [7] 0.936 | [8] 0.978 | [9] 0.96 | [10] 0.971 | [11] 0.932 | [12] 0.986 | [13] 0.968 | [14] 0.954 | [15] 0.931 | [16] 0.895 | [17] 0.949 | [18] 0.937 | [19] 0.96 | [20] 0.98 | [21] 0.98 | [22] 0.957 | [23] 0.939 | [24] 0.974 | [25] 0.862 | [27] 0.916 | [28] 0.984 | [29] 0.904 | [30] 0.973 | [31] 0.898 | [32] 0.93 | [33] 0.953 | [34] 0.986 | [35] 0.845 | [36] 0.903 | [37] 0.996 | [38] 0.909 | [39] 0.91 | [40] 0.97 | [41] 1.01 | [42] 0.878 | [43] 0.938 | [44] 0.96 | [45] 0.921 | [46] 0.953 | [47] 0.933 | [48] 0.949 | [49] 0.981 | [50] 0.933 | [51] 0.986 | [52] 0.962 | [53] 0.971 | [54] 0.976 | [55] 0.896 | [56] 0.97 | [57] 0.919 | [58] 0.969 | [59] 0.964 | [60] 0.916 | [61] 0.983 | [62] 0.927 | [63] 0.873 | [64] 0.907 | [65] 0.968 | [67] 0.979 | [68] 0.984 | [69] 0.927 | [70] 0.997 | [71] 0.974

S=C(Nc1ccc(Cl)cc1)Nc1ccc(Cl)cc1
inactive: [1] 0.912 | [2] 0.915 | [3] 0.938 | [4] 0.928 | [5] 0.926 | [6] 0.921 | [7] 0.935 | [8] 0.96 | [9] 0.933 | [10] 0.927 | [11] 0.855 | [13] 0.912 | [14] 0.95 | [15] 0.861 | [16] 0.791 | [17] 0.828 | [18] 0.925 | [19] 0.92 | [20] 0.922 | [21] 0.864 | [22] 0.915 | [23] 0.847 | [24] 0.811 | [25] 0.703 | [27] 0.807 | [28] 0.902 | [29] 0.881 | [30] 0.926 | [31] 0.814 | [32] 0.903 | [33] 0.827 | [34] 0.922 | [35] 0.83 | [36] 0.772 | [37] 0.944 | [38] 0.853 | [39] 0.888 | [40] 0.926 | [41] 0.871 | [43] 0.839 | [44] 0.835 | [45] 0.825 | [46] 0.922 | [47] 0.871 | [48] 0.918 | [49] 0.937 | [50] 0.837 | [51] 0.918 | [52] 0.779 | [53] 0.893 | [54] 0.936 | [55] 0.783 | [56] 0.921 | [57] 0.848 | [58] 0.808 | [59] 0.878 | [60] 0.836 | [61] 0.923 | [62] 0.82 | [63] 0.845 | [64] 0.778 | [65] 0.923 | [67] 0.932 | [68] 0.931 | [69] 0.931 | [70] 0.932 | [71] 0.906
active: [12] 0.894 | [26] 0.662 | [42] 0.717 | [66] 0.819

O=C(NNC(=S)Nc1ccc(Cl)cc1)c1ncc(C(F)(F)F)cc1Cl
inactive: [1] 0.968 | [2] 0.99 | [3] 0.992 | [4] 0.985 | [5] 0.994 | [6] 0.989 | [7] 0.988 | [8] 0.985 | [9] 0.986 | [10] 0.966 | [11] 0.956 | [12] 0.991 | [13] 0.961 | [14] 0.982 | [15] 0.935 | [16] 0.863 | [17] 0.94 | [18] 0.975 | [19] 0.973 | [20] 0.991 | [21] 1 | [22] 0.984 | [23] 0.929 | [24] 0.942 | [25] 0.755 | [26] 0.901 | [27] 0.768 | [28] 1.08 | [29] 0.981 | [30] 0.972 | [31] 0.791 | [32] 0.971 | [33] 0.912 | [34] 0.974 | [35] 0.885 | [36] 1.01 | [37] 0.986 | [38] 0.95 | [39] 0.926 | [40] 0.984 | [41] 1.01 | [42] 0.886 | [43] 0.932 | [44] 0.91 | [45] 0.93 | [46] 0.986 | [47] 0.956 | [48] 0.966 | [49] 0.991 | [50] 0.929 | [51] 0.981 | [52] 0.854 | [53] 0.973 | [54] 0.979 | [55] 0.912 | [56] 0.972 | [57] 0.939 | [58] 0.925 | [59] 0.962 | [60] 0.843 | [61] 0.99 | [62] 0.901 | [63] 0.882 | [64] 0.86 | [65] 0.992 | [66] 0.875 | [67] 0.98 | [68] 0.987 | [69] 0.987 | [70] 0.995 | [71] 0.968

Cc1nn(-c2ccccc2)nc1C(=O)NNC(=S)Nc1ccc(Cl)cc1
inactive: S. cerevisiae deletion strains, locus YAL013W, strain DEP1, active compounds read low 0.957 | S. cerevisiae deletion strains, locus YBR229C, strain ROT2, active compounds read low 0.983 | S. cerevisiae deletion strains, locus YCL061C, strain MRC1, active compounds read low 1.04 | S. cerevisiae deletion strains, locus YGR078C, strain PAC10, active compounds read low 0.991 | [26] 0.889 | S. cerevisiae deletion strains, locus YHR087W, strain rtc3, active compounds read low 0.988 | S. cerevisiae deletion strains, locus YJL187C, strain SWE1, active compounds read low 0.954 | S. cerevisiae deletion strains, locus YJR043C, strain POL32, active compounds read low 0.985 | S. cerevisiae deletion strains, locus YLR058C, strain SHM2 (second series), active compounds read low 1.01 | S. cerevisiae deletion strains, locus YLR085C, strain ARP6, active compounds read low 0.82 | S. cerevisiae deletion strains, locus YLR262C, strain YPT6, active compounds read low 0.858 | S. cerevisiae deletion strains, locus YML094W, strain GIM5, active compounds read low 0.904 | S. cerevisiae deletion strains, locus YMR263W, strain SAP30, active compounds read low 1.01 | S. cerevisiae deletion strains, locus YNL153C, strain GIM3, active compounds read low 1.04 | S. cerevisiae deletion strains, locus YNL322C, strain KRE1, active compounds read low 1.02 | S. cerevisiae deletion strains, locus YPL241C, strain CIN2, active compounds read low 0.929 | S. cerevisiae deletion strains, locus YPR135W, strain CTF4, active compounds read low 0.969
active: S. cerevisiae deletion strains, locus YEL061C, strain CIN8, active compounds read low 0.866 | S. cerevisiae deletion strains, locus YJR075W, strain HOC1, active compounds read low 1.33 [resistant] | S. cerevisiae deletion strains, locus YLR039C, strain RIC1, active compounds read low 0.785 | S. cerevisiae deletion strains, locus YNL298W, strain CLA4 (second series), active compounds read low 0.835 | S. cerevisiae deletion strains, locus YNR030W, strain Alg12, active compounds read low 0.854 | S. cerevisiae deletion strains, locus YPL055C, strain LGE1, active compounds read low 0.814 | S. cerevisiae strains, strain wild type, active compounds read low 0.887

Reference: PubChem BioAssay AID1159580 (chemical genetic matrix, 2015)
